Assay outcomes: PubChem, several laboratories
CYP2C19 act: cytochrome P450 2C19 (human) activation; recombinant CYP2C19, luciferin-H EGE luminescence; hits give high values; 0 = fully inhibited enzyme, 1 = untreated enzyme; AID 1025; activation factor at 5 µM; 96,000 tested, under 10 active;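 active means activation factor of at least 2 at 5 µM in the primary screen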;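 further: 0 = wells with 2.5 mM tranylcypromine and 1 = vehicle-only wells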
Cav32 inh: human Cav3.2 channel inhibition, primary screen; O95180; Cav3.2-expressing cells, Fluo-4 calcium fluorescence FDSS; hits give low values; B-score at 10 µM; hit rate 4% among 100,000; AID 449739;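 active means single-dose well whose peak fluorescence ratio is a statistical outlier from its plate by either plate-standardised score or position-corrected B-score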
CYP2C19 inh: human CYP2C19 inhibition; CYP2C19 Supersomes, luciferin-H EGE luminescence, 30 min; hit rate 21% among 96,000; inhibition, % at 5 µM;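 active means CYP2C19 inhibition above a set limit at 5 µM in the primary screen, cut at about 50% in these data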;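 further: plate controls were negative control wells for no effect and 2.5 mM tranylcypromine positive control for full effect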
CYP2C9 act: increases human cytochrome P450 2C9 activity; hit rate 1.4% among 96,000; activation factor at 5 µM; P11712; recombinant CYP2C9, luciferin-H conversion, luminescence; hits give high values; factor 1 = untreated enzyme, 0 = blocked; AID 1024;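 active means activation factor of 2 or more for CYP2C9 at a 5 µM dose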;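 further: 0 = sulfaphenazole-blocked wells and 1 = vehicle-only wells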
Target sequence (P11712 whole entry, looked up): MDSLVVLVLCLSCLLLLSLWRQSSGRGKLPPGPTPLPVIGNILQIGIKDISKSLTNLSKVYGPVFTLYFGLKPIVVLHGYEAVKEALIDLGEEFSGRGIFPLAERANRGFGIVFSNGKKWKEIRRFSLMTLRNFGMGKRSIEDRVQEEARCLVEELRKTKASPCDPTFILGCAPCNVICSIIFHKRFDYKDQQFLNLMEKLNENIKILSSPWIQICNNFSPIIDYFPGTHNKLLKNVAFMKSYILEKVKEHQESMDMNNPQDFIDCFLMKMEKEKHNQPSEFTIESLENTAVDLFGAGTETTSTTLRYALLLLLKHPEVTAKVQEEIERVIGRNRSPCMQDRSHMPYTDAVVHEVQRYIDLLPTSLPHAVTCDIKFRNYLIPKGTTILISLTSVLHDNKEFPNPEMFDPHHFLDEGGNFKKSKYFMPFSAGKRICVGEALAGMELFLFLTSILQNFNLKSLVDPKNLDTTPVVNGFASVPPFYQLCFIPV
CYP2C9 inhib: blocks human cytochrome P450 2C9 | AID 777 | CYP2C9 Supersomes, luciferin-H conversion, luminescence | P11712 | inhibition, % at 5 µM | hit rate 20% among 96,000;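 active means blocking of liver enzyme CYP2C9 beyond about 50% at 5 µM, limit read from the data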
The depositor's hits bear a star. An excerpt weighted towards active compounds, which were near 27% of everything screened.

How did O=c1nc2ccccc2c2n1CC(CN1CCN(c3cccc(Cl)c3)CC1)N2 (stereo unspecified) do in these assays?
CYP2C19 act: 1.2; Cav32 inh: -2.2; CYP2C19 inh: -15; CYP2C9 act: 1.3; CYP2C9 inhib: -30

Results for COc1cccc(-c2cc(C(=O)N3CCCCCC3)no2)c1 ?
CYP2C19 act: 0.6; Cav32 inh: -2.3; CYP2C19 inh: 45; CYP2C9 act: 1.1; CYP2C9 inhib: -13

What do the screens show for `O=C(c1cc2ncc(Br)cn2n1)N1CCN(C(=O)c2ccco2)CC1`?
CYP2C19 act: 0.9; Cav32 inh: -0.23; CYP2C19 inh: 7; CYP2C9 act: 1; CYP2C9 inhib: 0

How did COc1ccc(-c2noc(CSc3nnc(-c4ccncc4)n3-c3ccc(F)cc3)n2)cc1OC do in these assays?
CYP2C19 act: 0.4; Cav32 inh: -1.2; CYP2C19 inh: 59*; CYP2C9 act: 0.8; CYP2C9 inhib: 23

What do the screens show for `O=C(Cn1cc2c(n1)CCCC2)N1CCc2ccccc21`?
CYP2C19 act: 0.9; Cav32 inh: -0.016; CYP2C19 inh: 10; CYP2C9 act: 0.7; CYP2C9 inhib: 27

Results for O=C(Nc1ccccc1)c1ccc(Br)o1 ?
Cav32 inh: 0.17

How did O=c1oc(-c2ccccc2F)nc2c1cnn2-c1ccccc1 do in these assays?
CYP2C19 act: 0.9; Cav32 inh: 0.76; CYP2C19 inh: 9; CYP2C9 act: 1; CYP2C9 inhib: 3

How did Nc1cc(N)nc(SCC(=O)N2CCCCC2)n1 do in these assays?
CYP2C19 act: 0.9; Cav32 inh: -0.47; CYP2C19 inh: 14; CYP2C9 act: 0.5; CYP2C9 inhib: 52*

How did Cc1c(O)ccc(C(=O)CN2C(=O)c3ccccc3C2=O)c1O do in these assays?
CYP2C19 act: 0.2; Cav32 inh: 0.043; CYP2C19 inh: 81*; CYP2C9 act: 0.8; CYP2C9 inhib: 23

Results for Cc1oc(-c2ccccc2F)nc1CS(=O)(=O)CC(=O)NCCN(C)C1CCCCC1 ?
CYP2C19 act: 1.1; CYP2C19 inh: -10; CYP2C9 act: 1; CYP2C9 inhib: 3

Results for Clc1ccccc1CSc1nc2ccncc2[nH]1 ?
CYP2C19 act: 0; CYP2C19 inh: 99*; CYP2C9 act: 0.7; CYP2C9 inhib: 32

How did COc1ccccc1C1C2=C(N=C3SCC(=O)N31)c1ccccc1CC2 (stereo unspecified) do in these assays?
CYP2C19 act: 1.1; CYP2C19 inh: -11; CYP2C9 act: 1.1; CYP2C9 inhib: -11

How did NCCCCc1cn(CC(=O)N2CCNCC2)nn1 do in these assays?
Cav32 inh: 0.99

What do the screens show for `CN(C)S(=O)(=O)N(Cc1ccc(Br)cc1)c1ccccc1`?
CYP2C19 act: 0.1; Cav32 inh: -2.9; CYP2C19 inh: 86*; CYP2C9 act: 0.6; CYP2C9 inhib: 42

What do the screens show for `CCOc1ccc2nc3c(cc2c1)CN(CCCO)C(=NCCOC)S3`?
CYP2C19 act: 0.3; Cav32 inh: 0.97; CYP2C19 inh: 67*; CYP2C9 act: 0.2; CYP2C9 inhib: 83*

How did O=C1OC(Oc2ccccc2)(c2ccccc2)c2ccccc21 (stereo unspecified) do in these assays?
CYP2C19 act: 0.6; Cav32 inh: -2.5; CYP2C19 inh: 44; CYP2C9 act: 0.5; CYP2C9 inhib: 54*

How did COc1ccc(CN2[C@@H](CC(C)=O)c3cc(C(F)(F)F)ccc3S2(=O)=O)cc1 do in these assays?
Cav32 inh: 0.94

How did Cc1ccc(Cl)cc1N1CCN(Cc2nnnn2C2CCCCC2)CC1 do in these assays?
CYP2C19 act: 0.6; Cav32 inh: -5.2*; CYP2C19 inh: 44; CYP2C9 act: 0.4; CYP2C9 inhib: 58*

What do the screens show for `COC(=O)c1cc2n(n1)CCN(Cc1ccc(F)cc1)C2=O`?
CYP2C19 act: 0.6; Cav32 inh: -0.7; CYP2C19 inh: 44; CYP2C9 act: 1.1; CYP2C9 inhib: -8

How did O=C(Nc1ccccc1Cl)c1cccc(NS(=O)(=O)c2ccccc2)c1 do in these assays?
CYP2C19 act: 0.1; Cav32 inh: -1.7; CYP2C19 inh: 89*; CYP2C9 act: 0.2; CYP2C9 inhib: 75*

How did [2H]c1c([2H])c([2H])c(-c2nc(N3CCCCCC3)sc2C(=O)c2ccccc2)c([2H])c1[2H] do in these assays?
CYP2C19 act: 0.8; Cav32 inh: -1.9; CYP2C19 inh: 19; CYP2C9 act: 0.9; CYP2C9 inhib: 14

Results for OCCOc1nnnn1-c1ccccc1 ?
CYP2C19 act: 1; Cav32 inh: 1.2; CYP2C19 inh: -3; CYP2C9 act: 0.9; CYP2C9 inhib: 10

What do the screens show for `O=C(Nc1nc2ccc(F)cc2s1)C1CCCO1` (stereo unspecified)?
CYP2C19 act: 1; Cav32 inh: 1.7; CYP2C19 inh: 4; CYP2C9 act: 1; CYP2C9 inhib: 0

What do the screens show for `N#Cc1nc(COc2ccc(Br)cc2)oc1NCCCn1ccnc1`?
CYP2C19 act: 0; CYP2C19 inh: 100*; CYP2C9 act: 0; CYP2C9 inhib: 100*

How did O=C(NCC1CCCO1)C1CCCN(Cc2cnn(-c3ccccc3)c2-n2cccc2)C1 (stereo unspecified) do in these assays?
CYP2C19 act: 0.9; Cav32 inh: 2.8; CYP2C19 inh: 10; CYP2C9 act: 0.6; CYP2C9 inhib: 35

Results for O=c1c2c3c(sc2n(CCN2CCCC2)c(=O)n1Cc1ccco1)CCCCC3 ?
CYP2C19 act: 0.6; Cav32 inh: -0.056; CYP2C19 inh: 36; CYP2C9 act: 0.5; CYP2C9 inhib: 52*

How did CCOc1cc(C)c(C(C)C)cc1S(=O)(=O)n1ccc(C)n1 do in these assays?
CYP2C19 act: 0.5; CYP2C19 inh: 54*; CYP2C9 act: 0.6; CYP2C9 inhib: 38

What do the screens show for `Cc1cccc(NS(=O)(=O)c2c(C)n[nH]c2C)c1`?
CYP2C19 act: 0.3; Cav32 inh: -1.4; CYP2C19 inh: 68*; CYP2C9 act: 0.2; CYP2C9 inhib: 79*

Results for CC1CN(S(=O)(=O)c2cccc3nsnc23)CC(C)O1 (stereo unspecified) ?
Cav32 inh: -0.07

Results for COc1ccc(Cc2nc(C(=O)Nc3ccc(Cl)cc3)cs2)cc1 ?
CYP2C19 act: 0.2; Cav32 inh: 0.26; CYP2C19 inh: 83*; CYP2C9 act: 0.1; CYP2C9 inhib: 90*

Results for COC(=O)C1=C(C(=O)OC)C2(OC1c1cccc(F)c1)C(=O)c1ccccc1C2=O (stereo unspecified) ?
CYP2C19 act: 0.8; Cav32 inh: -0.12; CYP2C19 inh: 20; CYP2C9 act: 0.7; CYP2C9 inhib: 29
